Measured values: the supplement of paper PMC6555819

Key:
Assay in all cases: PBM binding z-score (relative to random genomic background probes); higher = stronger binding; sequences stand for … in GC…GCGATTGACAGCGTAGAATGAAGG
[1] = system: FXR:RXRa (NR concentration 270 nM, RXRa partner concentration 90 nM)
How it was run: (§1)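 Ligand-free nuclear receptor dimers were applied to custom Agilent 4×180K protein-binding microarrays whose double-stranded probes carried direct-repeat seeds, single-nucleotide variants, half-site ablations and random human genomic background sequences in 34-nt variable regions. Incubation lasted 1 h. Binding z-scores were computed against the random background probes from regression-normalized fluorescence.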

[2] = system: LXRa:RXRa (NR concentration 270 nM, RXRa partner concentration 90 nM)
How it was run: as §1

[3] = system: LXRa homodimer (NR concentration 270 nM)
How it was run: as §1

[4] = system: LXRb:RXRa (NR concentration 270 nM, RXRa partner concentration 90 nM)
How it was run: as §1

[5] = system: LXRb homodimer (NR concentration 270 nM)
How it was run: as §1

[6] = system: PPARa:RXRa (NR concentration 270 nM, RXRa partner concentration 90 nM)
How it was run: as §1

[7] = system: PPARg:RXRa (NR concentration 180 nM, RXRa partner concentration 90 nM)
How it was run: as §1

[8] = system: PPARg:RXRa 270nM:90nM, anti-RXR (NR concentration 270 nM, RXRa partner concentration 90 nM)
How it was run: as §1

[9] = system: PPARg:RXRa 30nM:10nM, anti-RXR (NR concentration 30 nM, RXRa partner concentration 10 nM)
How it was run: as §1

[10] = system: PPARg:RXRa 90nM:30nM, anti-RXR (NR concentration 90 nM, RXRa partner concentration 30 nM)
How it was run: as §1

| Sequence | PBM binding z-score [1] | PBM binding z-score [2] | PBM binding z-score [3] | PBM binding z-score [4] | PBM binding z-score [5] | PBM binding z-score [6] | PBM binding z-score [7] | PBM binding z-score [8] | PBM binding z-score [9] | PBM binding z-score [10] |
| --- | --- | --- | --- | --- | --- | --- | --- | --- | --- | --- |
| CGTATTAGTTGACCATAAGGGCAACCGAAGCTCG | 0.6 | 0.437 | 0.259 | 0.258 | 0.134 | 0.617 | 0.684 | 0.523 | -0.0743 | 0.805 |
| CCTACTGGGCCATTCAGAGGTCATGGATCATATG | 2.57 | 4.16 | 5.17 | 3.61 | -0.202 | 4.54 | 2.64 | 3.6 | 1.23 | 3.29 |
| AGAATGAGGTTATACGTAGATCAGGGTAGAAAGT | 2.27 | 1.96 | 0.00674 | 1.65 | 0.246 | 3.21 | 2.08 | 2.36 | 0.669 | 1.22 |
| ACTTACGGGTCAACGAGGTAATAGCACGCGTATA | 6.86 | 4.42 | 0.29 | 3.61 | 0.727 | 5.72 | 5.56 | 5.53 | 2.48 | 4.37 |
| CCGACTGGGGCGGAAAGGTTACCATACCATCCGG | 0.516 | 0.85 | 0.0346 | 1.23 | -0.589 | 2.08 | 1.41 | 2.7 | 0.707 | 1.99 |
| TCTTGTAGATCAACAGGAGGTTAAGCAAGATCGA | 0.257 | 0.838 | -0.069 | 0.853 | -0.368 | 1.48 | 0.076 | 1.47 | 2.39 | 1.74 |
| TAGCCTCGGTCATGGGCCAGTATACCACGCGAAC | 0.333 | 0.687 | 0.0533 | -0.073 | -0.572 | 0.143 | 0.374 | 0.188 | -0.674 | -0.0831 |
| TTACCAAGGTGATCTGAGGTCGTTGATCCAACTC | 1.9 | 3.07 | 0.554 | 1.78 | -0.164 | 1.78 | 0.169 | 0.846 | 0.216 | 0.651 |
| TGGATGAGGTTATAAGATCAGGGAACGTTGCAAA | 1.51 | 1.26 | 0.181 | 1.52 | 0.594 | 2.42 | 0.897 | 1.54 | 0.844 | 1.35 |
| GCTCGGAGGGCAAGGTCAGAGCTTTGTCCGTAGA | 2.16 | 2.05 | -0.485 | 1.26 | -1.03 | 3 | 1.23 | 2 | -0.62 | 0.771 |
| TCCTGTAGATCAGCAGGTTAAGAAAGCTGGCCAA | 0.47 | 0.36 | -0.398 | 0.304 | -0.639 | 0.87 | -0.289 | 1.6 | 2.43 | 1.83 |
| ACTATTAGTTGAGACGAGGGCAACAGATAGGTTG | 0.212 | -0.0273 | -0.073 | 0.0186 | 0.272 | 0.442 | 0.846 | -0.171 | 0.0997 | -0.129 |
| ACAGCCAGGTGATGAAGGTAACTCAGGCTATCAT | -0.381 | -0.496 | -0.468 | -0.553 | -0.982 | 0.0268 | 0.565 | -0.0458 | -0.229 | -0.315 |
| TCGAGTAGGTTACCAATGGGGCACTCAGCTTTCT | -0.431 | 0.466 | -1.03 | 0.379 | -0.732 | 0.966 | 0.351 | 1.39 | 1.09 | 1.15 |
| AGAACAAGGGCAATGAGTTGATAGCACGGGTGGC | 0.13 | 0.0784 | -0.454 | 0.0189 | 0.008 | 0.573 | 1.26 | 0.0922 | -0.195 | -0.176 |
| ACTAGTTGGTCAGTTGAGGTCACACACAATTCGG | 3.26 | 3.93 | 3.56 | 3.58 | 0.939 | 4.12 | 2.13 | 2.59 | 0.914 | 1.69 |
| TGAATGATGTTAAAGATCAGGGAACGTGGCGTCG | 0.0753 | 0.0362 | -0.207 | -0.167 | 0.281 | 0.925 | 1.32 | 2.98 | 1.82 | 2.49 |
| TGTCAAAGTTCAAAGGTAACGTAGGTATCCACAC | 6.64 | 6.44 | 4.15 | 4.46 | 1.58 | 5.79 | 8.31 | 7.65 | 4.86 | 7.25 |
| TCTATTAGTTGATTAAGGCAACCGAAACAGCGGA | 0.785 | 0.541 | 0.0619 | 0.645 | 0.994 | 0.614 | 0.172 | 2.06 | 3.75 | 2.99 |
| CGATCTAGGTCAAGGACAGTGAATCTCCGCACGC | 3.25 | 2.07 | 0.0913 | 1.3 | -0.135 | 4.43 | 7.27 | 5.87 | 3.68 | 5.55 |
| CCAACTAGGTCAAGAGGTCAAAGTCCGCTTCCCG | 6.96 | 6.55 | 6.26 | 5.47 | 1.76 | 6.42 | 9.41 | 7.99 | 6.27 | 8.1 |
| ATTTCTAGGTAAAAGTTCAGTGAATCCCGAGGAT | 1.14 | 1.71 | 1.53 | 1.49 | 1.12 | 5.27 | 9.08 | 8.85 | 8.73 | 10.6 |
| GCTAGCAGGCCATTTGGCTCACTCAATGACGGGC | -0.798 | -0.75 | -0.83 | -1.31 | -1.31 | -0.645 | 0.277 | -0.576 | -0.918 | -0.656 |
| CAAACTAAGTCACAGAGGTCAAAGTCCGTGCGTA | 5.08 | 5.61 | 5.8 | 5.22 | 2.02 | 5.18 | 3.74 | 4.78 | 2.63 | 4.18 |
| GGAACGAGTGCATTCGAGTTGATAGCATGGCGAT | -0.159 | 0.374 | -0.89 | -0.659 | -1.1 | -0.426 | 0.302 | -0.652 | -0.79 | -1.09 |
